{
  "source": "paper PMC11208138",
  "test_in_all_cases": "cross-link between two proteins; cross-linking mass spectrometry",
  "key": {"[1]": {"target": "Heterogeneous nuclear ribonucleoproteins C1/C2 (UniProt P07910)", "sequence (P07910 whole entry)": "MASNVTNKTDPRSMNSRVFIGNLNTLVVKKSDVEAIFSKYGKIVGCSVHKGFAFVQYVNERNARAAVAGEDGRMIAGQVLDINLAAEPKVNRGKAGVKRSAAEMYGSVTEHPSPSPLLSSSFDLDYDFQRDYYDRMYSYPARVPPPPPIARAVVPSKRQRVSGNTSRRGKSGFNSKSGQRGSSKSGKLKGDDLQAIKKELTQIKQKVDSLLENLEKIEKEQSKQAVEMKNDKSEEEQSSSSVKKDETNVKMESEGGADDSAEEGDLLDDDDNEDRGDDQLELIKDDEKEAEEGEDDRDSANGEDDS"}, "NHP2-like protein 1": {"target": "NHP2-like protein 1 (UniProt P55769)", "sequence (P55769 whole entry)": "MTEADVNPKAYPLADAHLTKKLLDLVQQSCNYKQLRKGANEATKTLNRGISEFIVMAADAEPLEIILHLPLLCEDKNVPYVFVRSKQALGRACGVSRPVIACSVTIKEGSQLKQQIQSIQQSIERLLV"}, "[2]": {"target": "Ubiquitin carboxyl-terminal hydrolase 39 (UniProt Q53GS9)", "sequence (Q53GS9 whole entry)": "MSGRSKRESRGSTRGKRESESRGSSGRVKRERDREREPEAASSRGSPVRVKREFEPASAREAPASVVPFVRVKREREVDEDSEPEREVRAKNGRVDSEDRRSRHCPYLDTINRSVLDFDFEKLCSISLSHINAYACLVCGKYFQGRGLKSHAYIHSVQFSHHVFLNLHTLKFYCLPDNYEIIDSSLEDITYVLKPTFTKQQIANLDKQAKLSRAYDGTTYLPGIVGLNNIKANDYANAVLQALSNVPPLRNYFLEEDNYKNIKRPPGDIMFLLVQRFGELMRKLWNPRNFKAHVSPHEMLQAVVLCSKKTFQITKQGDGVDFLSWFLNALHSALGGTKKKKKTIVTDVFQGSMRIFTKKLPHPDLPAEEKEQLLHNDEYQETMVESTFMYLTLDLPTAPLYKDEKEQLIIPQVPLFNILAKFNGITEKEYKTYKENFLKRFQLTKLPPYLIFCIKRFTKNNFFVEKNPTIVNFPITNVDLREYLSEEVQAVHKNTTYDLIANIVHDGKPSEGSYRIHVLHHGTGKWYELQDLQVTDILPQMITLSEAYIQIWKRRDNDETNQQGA"}, "[3]": {"target": "Serine/arginine-rich splicing factor 1 (UniProt Q07955)", "sequence (Q07955 whole entry)": "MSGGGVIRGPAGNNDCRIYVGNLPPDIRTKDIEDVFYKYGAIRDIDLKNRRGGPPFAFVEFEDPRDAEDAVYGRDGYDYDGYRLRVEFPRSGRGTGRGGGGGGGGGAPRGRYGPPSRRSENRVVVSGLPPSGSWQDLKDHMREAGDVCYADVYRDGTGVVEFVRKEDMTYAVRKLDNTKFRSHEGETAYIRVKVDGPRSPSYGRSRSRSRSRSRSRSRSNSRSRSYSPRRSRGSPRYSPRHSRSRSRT"}},
  "data": [
    {"substance": "Survival of motor neuron-related-splicing factor 30, O75940", "values": [
      {"measurement": "listed as a hit", "setting": "[1]", "result": "yes"}
    ]},
    {"substance": "Pre-mRNA-processing factor 6, O94906", "values": [
      {"measurement": "listed as a hit", "setting": "NHP2-like protein 1", "result": "yes"},
      {"measurement": "listed as a hit", "setting": "[2]", "result": "yes"}
    ]},
    {"substance": "Probable ATP-dependent RNA helicase DDX5, P17844", "values": [
      {"measurement": "listed as a hit", "setting": "[3]", "result": "yes"}
    ]}
  ]
}
